{
  "source": "PubChem BioAssay (NCATS)",
  "note": "Results filed as inconclusive are left out. Entries that show only a call come without a potency. Activity calls are given as the source filed them. Calls follow the shape of the dose curve; as a rule, active = well fitted cell-killing curve with a large enough effect; inconclusive = small, poorly fitted or top-dose-only effect, or effect the other way; inactive = flat fitted curve, though single readings scatter. Where a SMILES comes first, the peptide text is derived from it. [ ]: non-standard residue; d: D form. ξ: configuration not given here. ξTyr(βOH) = NC(C(=O)O)C(O)c1ccc(O)cc1",
  "data": [
    {"test_system": "Hek293T", "assay": "Primary qHTS to identify gynecologic anti-cancer compounds using libraries of approved drugs and bioactive compounds (AID 1345084); also: nearly all actives have a fitted effect of over 55% in size", "details": "Gynecologic cancer cell panel viability, ATPlite luminescence, 48 h, control line for the selectivity index; series mostly up to 57.5 µM", "method_in_brief": "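Five-concentration response, 48 h; readout is ATP-driven luciferase luminescence.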", "values": [
      {"smiles": "NC1(c2ccc(NC(=O)c3ccnc(-c4cc(C(=O)O)ccn4)c3)cc2)CC1", "Potency": "inactive"},
      {"smiles": "CCCC/C=C\\CCCCCc1cc(=O)c2ccccc2n1C", "Potency": "inactive"},
      {"smiles": "COCc1c(O)c(C(=O)O)c(C)c2c1OC(=O)c1c(C)cc(O)c(CO)c1O2", "Potency": "inactive"},
      {"smiles": "C/C=C/C=C/C1=C2C(=O)C3(C)C4C(C(=O)CC(O)/C=C/C)=C(O1)C1(C)C2C2(C)OC1(O)C4(C)OC23O", "note": "(stereo not drawn)", "Potency": "inactive"},
      {"smiles": "CC12CC(O)C(O)C=C1c1cc(O)cc(O)c1C(=O)O2", "note": "(stereo not drawn)", "Potency": "inactive"},
      {"smiles": "C=C1C2(C)CC3C4(C)C=CC(=O)OC(C)(C)C4CCC3(C)C1(C(=O)OC)C(=O)C(C)(O)C2=O", "note": "(stereo not drawn)", "Potency": "inactive"},
      {"smiles": "CC1(C)[C@H]2C[C@H](C/C=C\\CCCC(=O)O)[C@@H](NC(=O)c3csc4ccc(O)cc34)[C@@H]1C2", "Potency": "inactive"},
      {"smiles": "CC(C)c1ccc2c(c1)CCC1[C@](C)(C(=O)O)CCC[C@]21C", "note": "(stereo partly drawn)", "Potency": "inactive"},
      {"smiles": "C[C@@H]1O[C@@H](OC(=O)Cc2ccccc2)[C@H](O)[C@H](O)[C@H]1O", "Potency": "inactive"},
      {"smiles": "Cn1cc(-c2c[nH]c3ncnc(N4CCOCC4)c23)cn1", "Potency": "inactive"},
      {"smiles": "CC(C)C1NC(=O)C(CC2(O)c3ccccc3N3C(=O)C(Cc4ccccc4)NC32)NC1=O", "note": "(stereo not drawn)", "Potency": "inactive"},
      {"smiles": "C[C@@]12CC3(S(=O)(=O)O)OC(O1)[C@]1(COC(=O)c4ccccc4)[C@H]3C[C@]21O[C@@H]1O[C@H](CO)[C@@H](O)[C@H](O)[C@H]1O", "Potency": "inactive"},
      {"smiles": "CC(C)C1NC(=O)CNC(=O)C2CCCN2C(=O)C(Cc2c[nH]c3ccccc23)NC(=O)CNC(=O)C(C(O)c2ccc(O)cc2)NC(=O)CNC1=O", "note": "(stereo not drawn) (cyclo(G[ξTyr(βOH)]GWPGV); configuration not given here)", "Potency": "inactive"}
    ]}
  ]
}
